# Most compounds without a hit are left out; they make up all but 1.3% or so of the library.
# Integrin act MD: integrin-mediated muscular dystrophy alleviation activation; alpha7betagal myoblasts, beta-gal FDG fluorescence, 48 h; Potency, µM (series often up to 38.3 µM), for the others: top-dose activation, most hits filed as activators; 350,000 compounds, 0.064% hits;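 further: potency means the concentration at half of the fitted maximal effect; 100% = response of the positive control SU9516; nearly all actives have a fitted effect of over 60% in size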
#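 Alpha7betagal+/- myoblasts (passage 13) were plated 16-24 hr, then exposed to compounds (1:260 dilution of DMSO stock) for 48 hours at 37C. After MPER lysis, β-galactosidase reporter activity was read as FDG fluorescence (ex 480/em 540) after 30 minutes.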
# IL-2 act: activates IL-2 in a cell-based reporter assay. IL-2 activation reporter assay, cell-based qHTS; stimulated with anti-CD3/CD4/CD28 beads; in transgenic mouse T cells. activation, % (series mostly up to about 46 µM). 360,000 compounds, 0.065% hits. AID 652025; in the data active means activation above about 50%; inconclusive means mostly about 30% to 49%; further: 0% is about no effect
#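 EGFP and DsRed fluorescence is measured by plate cytometry in unstimulated transgenic mouse T cells exposed to compound for 60 minutes, then stimulated 18 hours at 37 degrees C with anti-CD3/anti-CD4 beads plus anti-CD28.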
# Apoferritin bind: candidate novel general anesthetic via apoferritin binding; P02791; apoferritin/1-aminoanthracene competitive binding, fluorescence; Potency, µM (top dose mostly 77.5 µM), without a hit: at the top dose activity change, negative = displacement, actives largely listed as inhibitors; 350,000 compounds, 0.074% hits; further: potency means the concentration at half of the fitted maximal effect; on the % scale 0 is the no-effect control and ±100 the full control effect; nearly all actives have a fitted effect of over 20% in size
# Target sequence (P02791 2-175 limits assumed): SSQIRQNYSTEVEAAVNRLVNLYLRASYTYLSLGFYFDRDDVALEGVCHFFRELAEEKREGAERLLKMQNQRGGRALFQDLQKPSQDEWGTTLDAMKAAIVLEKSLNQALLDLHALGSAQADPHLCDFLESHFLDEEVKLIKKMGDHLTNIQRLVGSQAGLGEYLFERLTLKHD
#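 Read-out: endpoint 1-AMA fluorescence, excitation 380 nm and emission 535 nm, after compounds sit 10 min at room temperature with 10 uM horse-spleen apoferritin in 50% saturated 1-AMA/PBS. Values come from four-parameter Hill fits.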
# BRCA1 expr up: BRCA1 expression activation | MCF7-BRCA1-FFLuc reporter, luminescence, 48 h; response scale: scaled: vehicle 0%, 10 µM genistein 100% | Potency, µM (top dose mostly 46.1 µM), for inactives: top-dose activation, usual class: activators | 380,000 compounds, 1.1% hits | AID 624202; further: potency means the concentration at half of the fitted maximal effect; nearly all actives have a fitted effect of over 80% in size
#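 MCF7 cells carrying a BRCA1-firefly luciferase reporter (2000 cells/well, phenol-red free MEM) were attached for 2 h at 37 °C, then given compounds for 48 h. Luminescence was read 15 min after luciferase reagent; activity normalized to genistein (10 microM) and DMSO.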
# PKM2 act: activators of human pyruvate kinase M2. 260,000 compounds, 0.34% hits. Potency, µM (series often up to 57.5 µM), for the others: top-dose activation, most hits filed as activators. purified PKM2, Kinase-Glo ATP luminescence, activation; response scale: 0% is enzyme alone, no compound. P14618. AID 1631; further: potency means the concentration at half of the fitted maximal effect; on the % scale 0 is the no-effect control and ±100 the full control effect; nearly all actives have a fitted effect of over 55% in size
# Target sequence (P14618 whole entry, looked up): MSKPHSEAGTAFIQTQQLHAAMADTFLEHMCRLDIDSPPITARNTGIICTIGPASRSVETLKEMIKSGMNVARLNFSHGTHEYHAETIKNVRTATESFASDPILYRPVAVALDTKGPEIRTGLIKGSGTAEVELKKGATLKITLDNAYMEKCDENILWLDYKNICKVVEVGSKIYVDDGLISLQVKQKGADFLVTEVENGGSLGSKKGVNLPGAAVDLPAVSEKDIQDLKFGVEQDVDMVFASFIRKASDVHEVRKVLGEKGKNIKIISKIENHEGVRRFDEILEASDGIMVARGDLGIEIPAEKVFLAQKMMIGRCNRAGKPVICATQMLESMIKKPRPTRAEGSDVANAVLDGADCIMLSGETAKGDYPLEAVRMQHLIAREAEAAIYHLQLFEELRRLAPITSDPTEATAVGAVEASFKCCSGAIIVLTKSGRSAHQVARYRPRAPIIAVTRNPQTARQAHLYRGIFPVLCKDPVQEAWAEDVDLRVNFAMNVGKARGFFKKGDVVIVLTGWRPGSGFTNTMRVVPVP
#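 Purified hPK-M2 (>95% pure) converted ADP (0.1 mM final) to ATP with 0.5 mM PEP in 50 mM imidazole pH7.2, KCl, MgCl2, Tween 20, BSA; 1 h at room temperature. ATP detected by Kinase-Glo luminescence.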
# * marks the source's active call; other numbers are inactive results; ? = inconclusive; · = no result given; [ ] = dose if it differs, or a comment. Unless noted, the call rests on the fitted dose curve; in most records, active means well fitted curve in the direction sought with a large enough effect; inconclusive means small, poorly fitted or top-dose-only effect, or another doubt; inactive means no such curve, though single readings can be large; an effect the other way counts as inactive or inconclusive.
SMILES,Integrin act MD,IL-2 act,Apoferritin bind,BRCA1 expr up,PKM2 act
Cc1ccc(-c2nnc(SCC(=O)N/N=C/c3ccccc3C(=O)O)n2-c2ccc(Cl)cc2)cc1,45.0%,-1.8,-0.7%,8.0%,28.2µM*
CCCn1c2ccccc2c2cnn(CC(=O)NCCc3ccc(OCC)cc3)c(=O)c21,·,·,-6.8%,·,·
CCCCOc1ccc(-c2nnc(N)s2)cc1,1.9%,-2.1,-11.9%,6.31µM*,-0.1%
COc1ccc(C(=O)Cn2cnc3ccccc3c2=O)cc1,7.4%,1.7,-6.8%,?,-1.3%
O=C(NCc1ccc(F)cc1)N1CCN(S(=O)(=O)c2ccccc2F)CC1,11.2%,3.6,-7.1%,0.0%,11.2µM*
C/C(=N\NC(=O)c1ccccc1)c1ccccc1Br,30.0%,3.9,4.0%,11.2µM*,4.7%
CS(=O)(=O)N1CCN(c2ccc(NC(=O)c3cccnc3Cl)cc2)CC1,-2.0%,-1.0,-12.9%,14.6%,-18.0%
C=CCn1c(COc2ccc(Cl)cc2)nnc1SCc1ccc(C#N)cc1,11.2µM*,-1.5,-18.0%,-39.6%,0.2%
c1ccc(CNc2ncnc3c2ncn3C2CCCCO2)cc1 (stereo not given),13.5%,1.3,?,12.6µM*,-1.0%
CC(=NO)c1ccc2c(c1)Cc1cc([N+](=O)[O-])ccc1-2,-12.7%,-5.3,·,5.62µM*,·
O=C(O)c1ccccc1NS(=O)(=O)c1ccc2ccccc2c1,0.3%,-1.3,6.6%,12.6µM*,1.0%
Cc1nn(CCOc2ccccc2)c(=O)n1-c1ccc(F)cc1,33.8%,0.6,-15.2%,12.6µM*,3.3%
Cc1ccc(SCc2nc(-c3ccccn3)no2)cc1,-3.5%,-1.7,?,5.01µM*,0.3%
O=C(Cc1ccc2ccccc2c1)NO,·,·,·,0.0%,·
Fc1ccc(CSc2ncnc3c2ncn3C2CCCCO2)cc1 (stereo not given),23.0%,-2.5,·,7.08µM*,·
CC(=O)c1ccc(OCc2cc(C(=O)N(C)Cc3ccccn3)no2)cc1,19.3%,-1.6,-23.3%,?,-21.0%
CCn1c(N)c(C(=O)NCc2ccc3c(c2)OCO3)sc1=S,-12.0%,-1.6,?,-25.9%,5.01µM*
Cc1c(C(=O)Nc2cccc(C(F)(F)F)c2)sc2nc3n(c(=O)c12)CCC3,·,·,1.5%,·,·
CCCCCCCCCOC(=O)CNc1nc(C#N)nc(NCC(=O)OCCCCCCCCC)n1,·,·,·,2.4%,·
COc1ccccc1Nc1nn2c(=O)c3ccc(C(=O)NCCC4=CCCCC4)cc3nc2s1,·,·,-10.8%,-71.0%,·
COc1cc(OC)cc(C2=Nn3c(nnc3-c3ccccc3O)SC2)c1,·,·,-19.6%,·,·
CCOC(=O)c1c(C)[nH]c(N=Nc2ccc(OC)cc2)c1C,26.9%,0.4,-15.1%,6.31µM*,1.0%
CCOc1ccc(-c2cc(C(=O)N3CCN(c4ccc(C)cc4)C(C)C3)c3ccccc3n2)cc1 (stereo not given),·,·,-6.3%,·,·
COc1ccc(C(=O)NCCn2cc(SCc3cccc(F)c3)c3ccccc32)cc1OC,·,·,66.4%,-65.2%,·
O=C(Nc1ccnc(=O)[nH]1)c1sc2ccccc2c1Cl,?,-2.1,2.0%,5.62µM*,-3.5%
SMILES,Integrin act MD,IL-2 act,Apoferritin bind,BRCA1 expr up,PKM2 act
O=C(COc1ccc(Br)cc1)N1CCc2ccccc21,-22.4%,-1.0,-8.2%,7.08µM*,-5.3%
C=CCCC(=O)NC1CC(C)(C)Cc2c1cnn2-c1cccc(F)c1 (stereo not given),7.4%,1.1,-2.4%,0.2%,-0.5%
COc1cccc(-c2cnc(C(O)c3ccccc3)[nH]2)c1 (stereo not given),·,0.1,·,11.2µM*,·
COc1ccc2cc(-c3ccon3)ccc2c1,?,1.3,-8.2%,10µM*,·
CC1=CC(c2ccccc2)=Nc2ccc(C)cc2N1,3.4%,-0.4,-13.5%,7.08µM*,-19.6%
O=S(=O)(c1ccc2c(c1)OCCO2)N1C[C@@H]2C[C@H]1CN2S(=O)(=O)c1c(F)cccc1F,·,-0.5,·,-24.6%,·
Cc1cc(C(=O)Nc2cnc3ccccc3c2)ccc1[N+](=O)[O-],0.0%,2.2,-4.9%,3.16µM*,-23.0%
COc1ccc(/C=C/c2nnc(NC(=O)COc3cccc(C)c3)s2)cc1,16.3%,-1.7,36.2%,4.47µM*,4.7%
CC(C)(C)OC(=O)N1C2C=CC1C1=COCCN1C2=O (stereo not given),·,·,-5.9%,·,·
Cc1ccc(CNC(=O)c2ccc3c(c2)nc2n3CCCC2)cc1,·,·,-9.1%,·,·
CCOc1ccccc1CNC(=O)c1cn(-c2ccc(OC)cc2)c(=O)c2ccccc12,·,·,0.0%,·,·
c1ccc(-c2noc(C34CC5CC(CC(C5)C3)C4)n2)nc1,-13.5%,1.9,?,3.55µM*,0.9%
CC(C)C(=O)Nc1cccc(-c2csc(-c3ccccc3)n2)c1,-11.7%,-3.3,-1.5%,68.9%,-2.4%
Cc1cccc(OCCCCn2c(C3CC(=O)N(c4ccc(C)cc4C)C3)nc3ccccc32)c1 (stereo not given),·,·,96.2%,·,·
COc1ccc([C@]23Cc4cc(C#N)ccc4C(O2)c2c(cc(C)n(-c4ccccc4)c2=O)O3)cc1,·,·,-12.5%[15.3 µM],·,6.1%[11.5 µM]
CCOc1ccc(/C=C2/SC(=O)NC2=S)cc1,-11.6%,3.5,-10.7%,67.9%,0.6%
Cc1cccc(C)c1NC(=O)/C(C#N)=C/c1cccs1,1.0%,-0.5,-15.7%,15.9%,0.9%
CCC(CC)C(=O)Nc1ccc2nc(SCC(=O)N3c4ccccc4CC3C)sc2c1 (stereo not given),·,·,-5.3%,-5.0%,·
CN1CCc2nc(SCC(=O)Nc3ccc(OC(F)(F)F)cc3)c(C#N)c(-c3cccs3)c2C1,?,-0.3,-16.7%,-38.1%,-11.1%
Cc1cc(O)c(-c2cc(C(=O)Nc3cccnc3)[nH]n2)cc1C,11.5%,0.8,1.6%,5.62µM*,-0.4%
O=c1oc(CCCO)cc2ccc(/C=C/c3cccc([N+](=O)[O-])c3)cc12,-0.1%,-0.4,·,6.31µM*,·
O=C(NC(=S)NCCC1=CCCCC1)c1ccc(Br)o1,7.08µM*,-3.3,?,76.6%,-0.3%
CCOc1ccc(NC(=O)[C@H](Cc2ccccc2)N2Cc3ccccc3C2=O)cc1,·,·,3.7%,8.7%,·
COc1ccc(C(=O)Nc2cccc(-c3cn4ccsc4n3)c2)c(OC)c1,·,·,36.7%,·,·
NNC(=O)c1ccc(-c2ccccc2F)cc1,1.1%,0.7,5.7%,-9.2%,-9.0%
SMILES,Integrin act MD,IL-2 act,Apoferritin bind,BRCA1 expr up,PKM2 act
O=C(CCCc1ccccc1)NCCC1=CCCCC1,41.4%,0.3,?,3.16µM*,0.3%
c1ccc(Cn2ncc3c(NCc4ccco4)ncnc32)cc1,-33.8%,-2.9,-11.4%,-59.0%,14.1µM*
CCc1cc(=O)oc2cc(OCc3ccc(C(=O)O)o3)ccc12,4.5%,-3.5,6.0%,6.31µM*,·
CC(=O)c1ccc(NC(=O)c2cccc(N3C(=O)c4ccccc4C3=O)c2)cc1,13.0%,-4.5,-2.7%,10.6%,-1.6%
O=C(Nc1ccc(NC(=O)C2CC2)cn1)c1ccccc1Cl,-7.7%,1.0,5.1%,12.6µM*,-6.7%
CC(=O)N1c2ccc(S(=O)(=O)Nc3ccc(Cl)cc3C)cc2CC1C (stereo not given),·,·,-3.0%,·,·
COc1cccc(CNC(=O)N2CCN(S(=O)(=O)c3ccc(C)cc3)CC2)c1,8.1%,-0.9,1.2%,-18.7%,11.2µM*

# Screening results: PubChem, National Center for Advancing Translational Sciences (NCATS)
